Assay results: PubChem BioAssay

Assay: S. cerevisiae growth modulation with rapamycin, primary screen, strain BY4716, OD600, 96 h (AID 1091); note: test concentration not given here
Conditions: higher = more signal, called active from +8 up or from −8 down

z-score, inactive:
COC(=O)c1ccc(OC)c(/C=C\CC(CCc2ccccc2)OC(C)=O)c1 (stereo not given) -0.21, C[N+](C)(C)CCCC[C@@H]1NC(=O)[C@H]2C[C@@H](C(=O)NCCCCCCN)[C@@H](c3cccc(OCCO)c3)N2C1=O -0.133, C/C=C/[C@@H](CCn1cc([C@H](O)c2ccccc2)nn1)[Si](C)(C)c1ccc(OC)cc1 -0.0906, CCCCCCCCCCC(O)C1C=CC2C(=O)NC(=O)C2N1Nc1ccccn1 (stereo not given) -2.6, COC(=O)[C@@]1(Cc2ccc(F)cc2)[C@H]2c3cc(C(=O)N(C)C)n(CCSCCO)c3C[C@H]2CN1C(=O)c1ccccc1 -0.0109, CC1CC/C=C\[C@H]2OC34C=CCN(Cc5ccccc5)C(=O)[C@H]3N(CCO)C(=O)[C@@H]4C2C(=O)O1 (stereo not given in full) 0.285, C=C(COC)C(=O)CC[C@H](OC(=O)c1ccccc1-c1ccccc1C(=O)O)c1ccc(OCCO)cc1 -0.509, C=CCC(OC(C)=O)[C@@H]1[C@@H](N(Cc2cc3ccccc3o2)C(=O)Cc2ccc(OC)cc2)c2cc(OCCCO)ccc2N1C(=O)c1ccc(-c2ccccc2)cc1 (stereo not given in full) 0.714, CC1CC/C=C\[C@H]2OC34C=CCN(c5ccc(Cl)cc5)C(=O)[C@H]3N(C(CO)C(C)C)C(=O)[C@]4(C)C2C(=O)O1 (stereo not given in full) -0.439, O=C1O[C@@H](c2ccccc2)[C@@H](c2ccccc2)N2[C@@H](c3ccc(O)cc3)[C@]3(C(=O)Nc4ccc(C#CC5(O)CCCCCC5)cc43)[C@@H](C(=O)N3CCN(c4ncccn4)CC3)[C@H]12 0.924
